Unmarked numbers belong to inactive results.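 The calls were made as follows: active = AUC reduced over 20% with Padj below 0.05 in at least 2 of 3 replicates; inactive = otherwise.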
How the values were obtained:
Test in all cases: growth AUC relative to DMSO control (median of replicates) (fraction); higher = more growth (less inhibition), active = hit call of the paper
Details in all cases: 20 µM; 24 h
[1] = test system: Coprococcus comes
Outline: (§1)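 Each value is the median of three biological replicates, grown on separate days, of a gut bacterial monoculture incubated anaerobically at 37 °C in mGAM with 20 µM compound (1% DMSO). Cultures started at OD600 0.05 and were read at OD600 hourly for 24 h, with the minimum OD set to 0. Area under the growth curve was normalised to the plate median of solvent-only wells, or to row and column medians on the industrial chemical plate.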

[2] = test system: Escherichia coli ED1a
Outline: as §1

[3] = test system: Escherichia coli IAI1
Outline: as §1

[4] = test system: Eubacterium rectale
Outline: as §1

[5] = test system: Fusobacterium nucleatum subsp. animalis
Outline: as §1

[6] = test system: Lactobacillus gasseri
Outline: as §1

[7] = test system: Lactobacillus paracasei
Outline: as §1

[8] = test system: Odoribacter splanchnicus
Outline: as §1

[9] = test system: Parabacteroides distasonis
Outline: as §1

[10] = test system: Parabacteroides merdae
Outline: as §1

[11] = test system: Roseburia intestinalis
Outline: as §1

[12] = test system: Streptococcus salivarius
Outline: as §1

| Compound | growth AUC [1] | growth AUC [2] | growth AUC [3] | growth AUC [4] | growth AUC [5] | growth AUC [6] | growth AUC [7] | growth AUC [8] | growth AUC [9] | growth AUC [10] | growth AUC [11] | growth AUC [12] |
| --- | --- | --- | --- | --- | --- | --- | --- | --- | --- | --- | --- | --- |
| COc1cc(OC)nc(Sc2cccc(Cl)c2C(=O)O)n1 | 1.02 | 0.981 | 0.977 | 1.04 | 0.941 | 0.897 | 0.971 | 0.985 | 0.906 | 0.975 | 0.984 | 0.973 |
| COP(=O)(OC)O/C(C)=C/C(=O)N(C)C | 1 | 1 | 0.997 | 1.01 | 0.937 | 1.08 | 1.06 | 0.972 | 0.905 | 0.994 | 0.988 | 0.984 |
| CCS(=O)(=O)c1nc2ccccn2c1S(=O)(=O)NC(=O)Nc1nc(OC)cc(OC)n1 | 1.04 | 0.99 | 1.01 | 0.999 | 0.977 | 0.88 | 1.01 | 1.05 | 1.02 | 1.02 | 1.01 | 1.03 |
| COP(=O)(OC)OC1=C(Cl)C2C=CCC12 (stereo not drawn) | 0.999 | 0.968 | 1.03 | 1.01 | 1.04 | 0.957 | 1.02 | 0.892 | 0.975 | 1.03 | 1.04 | 1.03 |
| CCOC(=O)Nc1cccc(OC(=O)Nc2ccccc2)c1 | 0.933 | 1.01 | 1.03 | 0.901 | 0.894 | 1.24 | 0.908 | 0.986 | 0.967 | 0.949 | 1.01 | 1.02 |
| Cn1cc(-c2ccccc2)c(=O)c(-c2cccc(C(F)(F)F)c2)c1 | 1.02 | 0.978 | 0.968 | 0.998 | 0.907 | 0.963 | 0.983 | 0.974 | 0.999 | 0.943 | 1.04 | 0.986 |
| CCOc1cc(C(C)(C)C)ccc1C1COC(c2c(F)cccc2F)=N1 (stereo not drawn) | 0.996 | 0.998 | 1.02 | 1 | 1.08 | 0.932 | 1.01 | 1.04 | 0.891 | 0.878 | 0.948 | 1.02 |
| CCNc1nc(NC(C)(C)C)nc(SC)n1 | 0.969 | 0.987 | 0.986 | 0.956 | 1.06 | 1.1 | 1.08 | 0.876 | 0.936 | 0.947 | 1.07 | 0.984 |
| CCC(C)[C@H]1O[C@]2(C=C[C@@H]1C)C[C@@H]1C[C@@H](C/C=C(\C)[C@@H](O[C@H]3C[C@H](OC)[C@@H](O[C@H]4C[C@H](OC)[C@@H](O)[C@H](C)O4)[C@H](C)O3)[C@@H](C)/C=C/C=C3\CO[C@@H]4[C@H](O)C(C)=C[C@@H](C(=O)O1)[C@]34O)O2.CO[C@H]1C[C@H](O[C@H]2[C@H](C)O[C@@H](O[C@@H]3/C(C)=C/C[C@@H]4C[C@@H](C[C@]5(C=C[C@H](C)[C@@H](C(C)C)O5)O4)OC(=O)[C@@H]4C=C(C)[C@@H](O)[C@H]5OC/C(=C\C=C\[C@@H]3C)[C@]54O)C[C@@H]2OC)O[C@@H](C)[C@@H]1O (stereo partly drawn) | 0.99 | 1.02 | 1.01 | 1.01 | 1.15 | 0.808 | 0.899 | 1.07 | 0.536 (active) | 1.05 | 0.571 (active) | 0.961 |
| CCOC(=O)C(O)(c1ccc(Cl)cc1)c1ccc(Cl)cc1 | 0.953 | 1.03 | 0.968 | 1.02 | 0.879 | 1.03 | 0.979 | 0.992 | 0.823 | 0.92 | 1.03 | 0.978 |
| COc1ccc(/C(=C/C(=O)N2CCOCC2)c2ccc(Cl)cc2)cc1OC | 0.985 | 1.01 | 1.02 | 1.12 | 1.06 | 0.961 | 1.06 | 0.823 | 0.993 | 0.993 | 1.06 | 0.987 |
| CCc1cccc(C)c1N(C(=O)CCl)[C@@H](C)COC | 0.976 | 0.981 | 1.01 | 1.06 | 1.15 | 0.944 | 1.01 | 1.02 | 1.01 | 0.938 | 1.03 | 1.02 |
| COc1cc(OC)nc(NC(=O)NS(=O)(=O)c2cc(NC=O)ccc2C(=O)N(C)C)n1 | 0.993 | 0.996 | 1.01 | 0.998 | 1.06 | 0.902 | 1.05 | 1.01 | 0.977 | 0.951 | 1.04 | 1.03 |
| CN(C)C1CSSSC1.O=C(O)C(=O)O | 0.99 | 0.985 | 1.02 | 1.7 | 1.05 | 1.03 | 0.972 | 0.962 | 1.04 | 1.02 | 1.2 | 0.994 |
| Cc1ccn2nc(S(=O)(=O)Nc3c(F)cccc3F)nc2n1 | 0.981 | 0.969 | 0.965 | 1.1 | 1.1 | 0.999 | 1.02 | 1.09 | 1.02 | 1 | 0.997 | 0.965 |
| CC(Oc1cc(Cl)c(Cl)cc1Cl)C(=O)O (stereo not drawn) | 0.987 | 0.978 | 0.953 | 0.964 | 0.889 | 1.04 | 1 | 1.02 | 0.955 | 0.986 | 0.935 | 0.976 |
| COP(=S)(Oc1cc(Cl)c(Br)cc1Cl)c1ccccc1 (stereo not drawn) | 1.02 | 1.01 | 0.992 | 0.893 | 1.03 | 0.852 | 0.982 | 1.03 | 0.957 | 1.01 | 1.04 | 1.05 |
| CC1(C)[C@H](/C=C(\Cl)C(F)(F)F)[C@@H]1C(=O)O[C@@H](C#N)c1cccc(Oc2ccccc2)c1 | 0.959 | 1 | 0.992 | 0.961 | 0.953 | 0.853 | 0.996 | 1 | 0.985 | 0.957 | 0.919 | 0.957 |
| CNC(=O)ON=C(C)C(C)SC (stereo not drawn) | 0.972 | 1.03 | 1.02 | 1.12 | 1.07 | 0.89 | 0.803 | 0.91 | 0.943 | 0.915 | 0.949 | 0.924 |
| CC1(C)CCC(Cc2ccc(Cl)cc2)C1(O)Cn1cncn1 (stereo not drawn) | 0.982 | 0.971 | 0.98 | 0.8 | 1.08 | 0.976 | 1.02 | 0.823 | 0.927 | 0.918 | 0.943 | 1 |
| CC(C)=CC1C(C(=O)OCc2coc(Cc3ccccc3)c2)C1(C)C (stereo not drawn) | 1.01 | 0.996 | 1.01 | 0.917 | 0.878 | 1.06 | 1.12 | 0.98 | 1.01 | 0.944 | 0.921 | 0.99 |
| CCOP(=O)(NC(C)C)Oc1ccc(S(C)=O)c(C)c1 (stereo not drawn) | 1.04 | 1.03 | 1.04 | 1.05 | 1.09 | 1.07 | 0.975 | 1.01 | 1.13 | 1.05 | 1.05 | 1.05 |
| CC1(C)C(C(=O)OC(C#N)c2cccc(Oc3ccccc3)c2)C1(C)C (stereo not drawn) | 1.03 | 1.01 | 0.988 | 1 | 0.928 | 0.909 | 1.04 | 0.959 | 1.15 | 0.965 | 0.929 | 0.957 |
| C=CCOC(Cn1ccnc1)c1ccc(Cl)cc1Cl.O=S(=O)(O)O (stereo not drawn) | 0.184 (active) | 0.973 | 0.954 | 0.0325 (active) | 0.925 | 0.962 | 0.881 | 0.985 | 0.951 | 0.89 | 0.261 (active) | 0.953 |

Source: the supplement of paper PMC12669032
